# Publication PMC4336329 (PLoS ONE, 2015)
# Among all 310,000 compounds or so, about 14,000 (4.5%) showed an effect of 50% or more. Effects have a minus sign here. The list comes from a sample in which strong results are over-represented; it also holds similar structures and randomly drawn compounds. Where a SMILES comes first, the peptide text is derived from it. The star is where a group is joined. Boc = CC(C)(C)OC(=O)*; OtBu = CC(C)(C)O*
# Biological target: human ether-à-go-go-related gene (hERG) potassium channel (human, UniProt Q12809)
# Sequence (Q12809 whole entry, looked up): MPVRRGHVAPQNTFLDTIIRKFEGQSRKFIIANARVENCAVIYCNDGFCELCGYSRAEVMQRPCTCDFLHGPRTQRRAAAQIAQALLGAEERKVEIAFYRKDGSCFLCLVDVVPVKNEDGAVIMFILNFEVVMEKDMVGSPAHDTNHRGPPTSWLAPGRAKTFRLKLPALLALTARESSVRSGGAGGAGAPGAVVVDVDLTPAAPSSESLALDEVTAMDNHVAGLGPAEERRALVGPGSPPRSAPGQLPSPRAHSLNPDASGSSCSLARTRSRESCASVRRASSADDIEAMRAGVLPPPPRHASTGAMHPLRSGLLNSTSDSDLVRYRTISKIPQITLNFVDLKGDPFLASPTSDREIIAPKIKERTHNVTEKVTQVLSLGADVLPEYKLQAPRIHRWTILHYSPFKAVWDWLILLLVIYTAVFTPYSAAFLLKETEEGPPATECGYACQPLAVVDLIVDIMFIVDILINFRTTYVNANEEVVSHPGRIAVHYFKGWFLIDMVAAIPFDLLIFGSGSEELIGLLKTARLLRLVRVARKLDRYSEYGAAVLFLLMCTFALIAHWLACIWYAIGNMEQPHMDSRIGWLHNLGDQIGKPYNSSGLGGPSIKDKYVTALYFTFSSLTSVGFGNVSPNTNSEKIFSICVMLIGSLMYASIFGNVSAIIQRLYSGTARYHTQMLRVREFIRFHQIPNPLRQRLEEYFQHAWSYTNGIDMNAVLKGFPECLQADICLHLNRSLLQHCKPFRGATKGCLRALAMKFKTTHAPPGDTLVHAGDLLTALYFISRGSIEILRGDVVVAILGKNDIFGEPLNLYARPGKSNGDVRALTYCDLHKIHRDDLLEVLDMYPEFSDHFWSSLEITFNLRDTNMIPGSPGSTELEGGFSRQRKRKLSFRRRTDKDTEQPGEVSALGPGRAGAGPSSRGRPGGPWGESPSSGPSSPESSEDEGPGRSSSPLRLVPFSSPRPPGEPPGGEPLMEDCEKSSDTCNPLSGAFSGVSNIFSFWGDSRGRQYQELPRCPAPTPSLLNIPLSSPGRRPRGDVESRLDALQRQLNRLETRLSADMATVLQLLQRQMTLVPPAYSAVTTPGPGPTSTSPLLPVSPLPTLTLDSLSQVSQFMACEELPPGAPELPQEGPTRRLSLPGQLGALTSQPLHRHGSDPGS
# Assay: primary screen, population patch clamp on CHO cells stably expressing hERG; higher = less effect of the substance
# 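Further: peak tail current of the secondary pulse compared with the same well before compound.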
row,SMILES,"hERG current change (%, negative = inhibition) at 10uM"
1,O=C(CCN1C(=O)[C@@H]2Cc3ccccc3CN2C1=O)NCc1ccc(Cl)cc1,-64.2%
2,CCCC(C)NC(=O)c1cc(S(=O)(=O)N2CCCCCC2)ccc1OC (stereo not drawn),-54.4%
3,COc1ccccc1NC(=O)CSc1nc2sc(C)c(C)c2c(=O)n1C,6.42%
4,O=C(OCc1ccccc1)/C(=C/c1cccc(Br)c1)NC(=O)c1ccco1,-52.5%
5,CN(c1ccc(C(=O)N2CCOCC2)cc1[N+](=O)[O-])C1CCCCC1,-23.1%
6,O=[N+]([O-])c1ccc(N2CCN(CCOc3nonc3-c3ccccc3)CC2)c(Cl)c1,-4.17%
7,O=C1N(Cc2cccc(Cl)c2)C[C@@H]2C[C@@H](c3c[nH]c4ccccc34)N3CCC[C@@]123,-74.8%
8,CC(=O)c1sc(-c2ccc(F)cc2)cc1NS(=O)(=O)c1ccc(C)cc1,7.93%
9,C/C(=C\c1ccccc1)C(=O)NCCCn1ccnc1,-10.1%
10,COc1ccc2oc(=O)c(C(=O)N3CCc4ccccc43)cc2c1,15.8%
11,Cc1cccc(C(=O)OCC(=O)NC(=O)Cc2ccccc2)c1O,13.8%
12,COc1ccccc1NC(=O)C1=C(C)Nc2nnnn2C1c1ccncc1 (stereo not drawn),-12.4%
13,CN(C1CCCCC1)S(=O)(=O)c1cccc(C(=O)Nc2ccccn2)c1,-53.7%
14,CC(CC(=O)N1CCN(c2ccccc2)CC1)S(=O)(=O)c1ccc2c(c1)NC(=O)CS2 (stereo not drawn),-34.6%
15,O=c1[nH]c(=S)n(-c2ccc(Cl)cc2)c(O)c1/C=N/N1CCOCC1,-6.08%
16,Cc1ccc(/C=N/N2CCN(Cc3cccc4ccccc34)CC2)s1,-3.05%
17,CCn1c(CNC(=O)c2ccc3c(c2)OCO3)nnc1SCC(=O)Nc1ccccc1F,-6.31%
18,CSc1ccc(CN(C)C(=O)CNC(=O)CNS(=O)(=O)c2ccc(C)c(C)c2)cc1,-24.1%
19,CC(C)(C)n1nnnc1C(c1ccc(F)cc1)N(Cc1ccc(F)cc1)Cc1ccco1 (stereo not drawn),1.97%
20,CC(C)N1CCC(N2CCN(Cc3nc4ccccc4s3)CC2CCO)CC1 (stereo not drawn),-33.4%
21,COc1ccc(C(=O)C2CCCN(Cc3cccn3-c3ccccn3)C2)c(OC)c1 (stereo not drawn),-74.6%
22,Cc1ccc(CSc2nnc(-c3ccncc3)n2C)cc1,4.36%
23,CCCCn1c(N)c(N(CCC(C)C)C(=O)c2cccc(-n3cnnn3)c2)c(=O)[nH]c1=O,-7.92%
24,Cc1cc(C)c(OCCCCCNCCO)c(C)c1,-5.77%

row,SMILES,"hERG current change (%, negative = inhibition) at 10uM"
1,CC1CN(C(=O)CCC(=O)NCc2ccccc2)c2ccccc2O1 (stereo not drawn),0.256%
2,Cc1ccc(-c2nc(N)c3c(-c4ccc(C)cc4)nn(C(C)(C)C)c3n2)cc1,-1.71%
3,COc1ccc(CCN2C(=O)c3cccc4cccc(c34)C2=O)cc1OC,12.9%
4,Cl.Fc1ccc(Nc2nc(NCc3ccco3)c3ccccc3n2)cc1,-37.2%
5,Clc1ccc(-c2noc(CN(Cc3ccccn3)CC3CCCO3)n2)cc1 (stereo not drawn),-28.5%
6,CCc1ccccc1NC(=S)N(CCN(C)C)C(C)c1cccnc1 (stereo not drawn),-7.25%
7,CCOc1ccccc1/C=N/Nc1nc2c(N)ncnc2n1[C@H]1O[C@@H](CO)[C@H](O)[C@@H]1O,-9.61%
8,CC(=O)Nc1ccccc1OCC(=O)NC1CCCCC1C (stereo not drawn),8.59%
9,O=C(c1ccc(Cl)s1)N1CCCC1,-0.0803%
10,C=CCNc1scc(-c2ccccc2)[n+]1CC=C.[Br-],-21.4%
11,O=C(O)/C=C/C(=O)Nc1cccc(C(F)(F)F)c1,7.79%
12,O=C(C1CCCCC1)N1CCN(c2ccccc2F)CC1,-7.04%
13,C/C(=N\NC(=O)c1ccccc1O)C1CC1,-62.2%
14,Cc1cc2c(sc3c(C)ccc(C)c32)c(C)n1.Cl,3.48%
15,O=C(CN1CCN(C(=O)C2CCCO2)CC1)Nc1ccc(Cl)cc1 (stereo not drawn),-40.9%
16,Cc1ccc(-c2ccc(=O)n(CC(=O)NCCN3CCCCC3C)n2)cc1 (stereo not drawn),0.96%
17,CCOc1ccc(/C=N/NC(=O)c2ccc(O)cc2)cc1CN1CC2CC(C1)c1cccc(=O)n1C2 (stereo not drawn),4.7%
18,CC(C)(C)c1nc2scc(-c3ccc(Br)cc3)c2c(=O)o1,7.26%
19,C=CCn1cc(C(=O)OC)c(=O)c2cc(S(=O)(=O)N3CCC(C)CC3)ccc21,-39%
20,CC(C)c1ccc(CN(C(=O)c2cc3ccccc3oc2=O)C2CCS(=O)(=O)C2)cc1 (stereo not drawn),-62%
21,Cc1cc[n+](Cc2ccccc2)cc1.[O-][Cl+3]([O-])([O-])[O-],18.9%
22,O=C(Nc1cccc(-c2ccc(N3CCCCC3)nn2)c1)C(F)(F)F,-8.5%
23,CCOC(=O)CSc1nc2cc(C(=O)OC)ccc2c(=O)n1CCN1CCOCC1,-38.4%
24,COCCN(C(=O)CCCC(=O)Nc1ccccn1)C(C(=O)NC1CCCCC1)c1ccc(C)cc1 (stereo not drawn),-17.7%

row,SMILES,"hERG current change (%, negative = inhibition) at 10uM"
1,CCN1CCN(C(c2cccs2)C(C)NC(=O)NC2CCCCC2)CC1 (stereo not drawn),-45.5%
2,CCCS(=O)(=O)N1CCN(Cc2ccncc2)CC1.O=C(O)C(=O)O,10.8%
3,COc1cc(COCC(O)CN2CCCCC2C)cc(OC)c1OC.Cl (stereo not drawn),20.6%
4,COc1ccc2oc(=O)c(/C(C)=N/Nc3ccccc3)cc2c1,-2.36%
5,N#Cc1nc(COc2ccc(F)cc2)oc1NCCCn1ccnc1,-64.2%
6,O=C(Nc1c2c(nn1-c1ccc([N+](=O)[O-])cc1)CS(=O)(=O)C2)c1ccco1,-64.7%
7,CCCn1nc(C(=O)NCCc2ccc(S(N)(=O)=O)cc2)c2ccccc2c1=O,-15.8%
8,O=C(c1ccccc1C(=O)N1CCN(c2ccccc2F)CC1)N1CCN(c2ccccc2F)CC1,-31%
9,CC(C)C(=O)Nc1ccc2c(c1)nc(CCN1CCN(c3ccccn3)CC1)n2C,-18.2%
10,O=C(COC(=O)c1ccc(Cl)c(S(=O)(=O)N2CCCCC2)c1)NCC1CCCO1 (stereo not drawn),-14.1%
11,O=C(NCCc1ccccc1)C(NS(=O)(=O)c1cccc2nsnc12)c1ccccc1 (stereo not drawn),-25.4%
12,Fc1ccc(OCCOCCN2CCCC2)cc1,-12.6%
13,C=CCn1c(SCC(=O)Nc2ccc3c(c2)CCC3)nnc1-c1cccs1,-76.9%
14,COC(=O)CCC(=O)NNC(=O)c1cccc(Cl)c1,16.4%
15,O=C(NCC1CCCO1)c1c(O)c2cccc3c2n(c1=O)CC3 (stereo not drawn),10.4%
16,Cc1ccc2cc(C#N)c(N3CCN(C(=O)c4ccccc4)CC3)nc2c1,-67.1%
17,CCNc1nc(NCC)nc(N/N=C/c2ccc([N+](=O)[O-])o2)n1,-50.8%
18,O=C(c1ccco1)N(Cc1ccc(Cl)cc1)Cc1ccco1,-41.2%
19,COc1ccc(-n2cnnc2SCC(=O)Nc2cccnc2Cl)cc1,-18.7%
20,CN(Cc1nc(-c2cccs2)no1)CC1(N2CCOCC2)CCCCC1,-24.2%
21,O=C(NCc1ccccc1)c1cc2ccccc2o1,-4.68%
22,COc1ccc(S(=O)(=O)N2CCCCCC2)cc1C(=O)N(C)Cc1ccc(Cl)cc1Cl,-23.1%
23,CCCCCCn1c(N2CCN(c3ccccc3)CC2)nc2c1c(=O)[nH]c(=O)n2C,-32.6%
24,CCN(CC)S(=O)(=O)c1ccc(-c2nnc(SCc3nnc(-c4ccc(C)cc4)o3)o2)cc1,8.8%

row,SMILES,"hERG current change (%, negative = inhibition) at 10uM"
1,Cc1ccc(-c2ncccc2OC(=O)C23CC4CC(CC(C4)C2)C3)cc1.Cl,12%
2,COc1cccc(CNC(=O)COC(=O)c2cc([N+](=O)[O-])ccc2N2CCCC2)c1,-56.9%
3,Cc1ccc(-c2cnc(SCC(=O)N3CCCc4ccccc43)n2C)cc1,-50.8%
4,O=C(O)COc1ccc(/C=C2/SC(=S)N(Cc3ccccc3)C2=O)cc1,17.3%
5,CCOc1ccccc1CNC(=O)c1ccc2nc(N3CCOCC3)sc2c1,-47.5%
6,Cc1nc2ccccc2n1C1CCN(CC(=O)NCc2ccc(F)cc2)CC1,-58%
7,O=C(/C=C/c1ccc([N+](=O)[O-])s1)N1CCCC1,-52.9%
8,COCCn1nnnc1CN(CCc1ccc(OC)c(OC)c1)Cc1cc2ccc(C)cc2[nH]c1=O,-42.8%
9,CC(NC(=O)C(CC(=O)OC(C)(C)C)NC(=O)OC(C)(C)C)C(N)=O (stereo not drawn) (Boc-Asp(OtBu)-Ala-NH2; configuration not given here),-5.99%
10,O=C1OC(Nc2ccccn2)c2ccccc21 (stereo not drawn),-5.61%
11,O=C(Oc1cccc(-c2cnc3ccccc3n2)c1)c1ccco1,-5.02%
12,Cc1cc(=O)oc2c(C)c(OCC(=O)N3CCN(C(=O)C4COc5ccccc5O4)CC3)ccc12 (stereo not drawn),-50.4%
13,O=C(CCN1C(=O)NC2(CCCC2)C1=O)Nc1cccc(S(=O)(=O)N2CCOCC2)c1,10.7%
14,COc1cccc(CC(=O)N2CCC(n3nccc3NC(=O)C3CCOC3)CC2)c1 (stereo not drawn),21.7%
15,CCCN(CCC)CCCNC(=O)c1cc2c(-c3ccc(OC)c(OC)c3)nn(C)c2s1,-6.94%
16,Fc1ccc(NC(=S)N/N=C/c2ccc(F)c(F)c2)c(F)c1,13%
17,Cc1ccc(OCC(=O)N2CCC(N3CC(C)CC(C)C3)CC2)cc1 (stereo not drawn),-45.5%
18,O=C(c1ccc(Cl)c(S(=O)(=O)N2CCCCC2)c1)N1CCCC1,-7.02%
19,O=C(OCc1c(F)cccc1Cl)c1cnc2ccccc2n1,17.6%
20,Cc1cc(C)n2nc(C(=O)Nc3cccc(S(=O)(=O)N4CCCC4)c3)nc2n1,-2.92%
21,CCOC(=O)c1c(C=O)c(C)n(Cc2ccc(Cl)cc2)c1C,-18.8%
